# Measured values: PubChem BioAssay (Tox21)
# Results filed as inconclusive are left out. The source made the active and inactive calls. Calls follow the shape of the dose curve; as a rule, active = well fitted activation curve with a large enough effect in the repeat runs; inconclusive = weak or mixed curves; inactive = no such curve, though single readings can be large or run the other way.
# Assay: qHTS assay for small molecules that induce genotoxicity in human embryonic kidney cells expressing luciferase-tagged ATAD5 (AID 651632); also: nearly all actives have a fitted effect of over 15% in size
# Conditions: HEK293T ATAD5-luciferase induction, 16 h; series mostly up to 83.3 µM
# Method in brief: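 Test compounds were delivered by pin tool onto HEK293T reporter cells (2,000/well) expressing ATAD5 fused to luciferase. After 16 hr at 37C, 5% CO2, Amplite was added for 30 min at room temperature and luminescence was measured.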
row,Structure (SMILES),outcome
1,Cc1cc(Cl)ccc1N,inactive
2,O=c1nc(O)n(Cl)c(=O)n1Cl,inactive
3,Nc1ccc(Cl)cc1,inactive
4,CCCCn1cc[n+](C)c1C,inactive
5,CCC[N+]1(C)CCCC1,inactive
6,CCCCCCCCCCn1cc[n+](C)c1,inactive
7,CCCCCCCCCCCCn1cc[n+](C)c1,inactive
8,O=c1[nH]c(=O)n(Cl)c(=O)n1Cl,inactive
9,CC(Cl)(Cl)C(=O)O,inactive
10,C[N+](C)(C)Cc1ccccc1,inactive
11,COP(=O)(OC)OC=C(Cl)Cl,inactive
12,CCCC[n+]1ccc(C)cc1,inactive
13,CCCCCC[n+]1ccccc1,inactive
14,CCn1cc[n+](C)c1C,inactive
15,CCCCCCCCn1cc[n+](C)c1,inactive
16,CCCn1cc[n+](C)c1,inactive
17,CCCC[n+]1ccccc1,inactive
18,CCC[N+]1(C)CCCCC1,inactive
19,CCCCCCCCCCCC(=O)O,inactive
20,C=CCOC(Cn1ccnc1)c1ccc(Cl)cc1Cl (centres undefined),inactive
21,CCCCCCCCCCCCOS(=O)(=O)O,inactive
22,COc1ccccc1N,inactive
23,CCCCCCCCCCCCCC[P+](CCCCCC)(CCCCCC)CCCCCC,inactive
24,CCCC[N+]1(C)CCCCC1,inactive
